In the library only some 27% were active in any assay of this set; here they are far more common.
CYP2C19 inhib – human CYP2C19 inhibition. inhibition, % at 5 µM. 96,000 tested, 21% active. CYP2C19 Supersomes, luciferin-H EGE luminescence, 30 min. P33261;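 active = CYP2C19 inhibition above a set limit at 5 µM in the primary screen, cut at about 50% in these data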;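 note: plate controls were negative control wells for no effect and 2.5 mM tranylcypromine positive control for full effect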
CYP2C9 inh – inhibitors of human CYP2C9; 96,000 tested, 20% active; inhibition, % at 5 µM; AID 777; CYP2C9 Supersomes, luciferin-H conversion, luminescence;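 active = blocking of liver enzyme CYP2C9 beyond about 50% at 5 µM, limit read from the data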
CYP2C19 activ – increases human CYP2C19 enzyme activity | recombinant CYP2C19, luciferin-H EGE luminescence; hits give high values; 0 = fully inhibited enzyme, 1 = untreated enzyme | activation factor at 5 µM | 96,000 tested, under 10 active;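 active = activation factor of at least 2 at 5 µM in the primary screen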;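 note: 0 = wells with 2.5 mM tranylcypromine and 1 = vehicle-only wells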
CYP2C9 activ – activators of human CYP2C9. P11712. recombinant CYP2C9, luciferin-H conversion, luminescence; hits give high values; factor 1 = untreated enzyme, 0 = blocked. activation factor at 5 µM. 96,000 tested, 1.4% active;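 active = activation factor of 2 or more for CYP2C9 at a 5 µM dose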;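 note: 0 = sulfaphenazole-blocked wells and 1 = vehicle-only wells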
Cav32 inh – blocks human Cav3.2 T-type calcium channel; B-score at 10 µM; Cav3.2-expressing cells, Fluo-4 calcium fluorescence FDSS; hits give low values; 100,000 tested, 4% active; AID 449739; O95180;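 active = single-dose well whose peak fluorescence ratio is a statistical outlier from its plate by either plate-standardised score or position-corrected B-score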
Target sequence (O95180 whole entry, looked up): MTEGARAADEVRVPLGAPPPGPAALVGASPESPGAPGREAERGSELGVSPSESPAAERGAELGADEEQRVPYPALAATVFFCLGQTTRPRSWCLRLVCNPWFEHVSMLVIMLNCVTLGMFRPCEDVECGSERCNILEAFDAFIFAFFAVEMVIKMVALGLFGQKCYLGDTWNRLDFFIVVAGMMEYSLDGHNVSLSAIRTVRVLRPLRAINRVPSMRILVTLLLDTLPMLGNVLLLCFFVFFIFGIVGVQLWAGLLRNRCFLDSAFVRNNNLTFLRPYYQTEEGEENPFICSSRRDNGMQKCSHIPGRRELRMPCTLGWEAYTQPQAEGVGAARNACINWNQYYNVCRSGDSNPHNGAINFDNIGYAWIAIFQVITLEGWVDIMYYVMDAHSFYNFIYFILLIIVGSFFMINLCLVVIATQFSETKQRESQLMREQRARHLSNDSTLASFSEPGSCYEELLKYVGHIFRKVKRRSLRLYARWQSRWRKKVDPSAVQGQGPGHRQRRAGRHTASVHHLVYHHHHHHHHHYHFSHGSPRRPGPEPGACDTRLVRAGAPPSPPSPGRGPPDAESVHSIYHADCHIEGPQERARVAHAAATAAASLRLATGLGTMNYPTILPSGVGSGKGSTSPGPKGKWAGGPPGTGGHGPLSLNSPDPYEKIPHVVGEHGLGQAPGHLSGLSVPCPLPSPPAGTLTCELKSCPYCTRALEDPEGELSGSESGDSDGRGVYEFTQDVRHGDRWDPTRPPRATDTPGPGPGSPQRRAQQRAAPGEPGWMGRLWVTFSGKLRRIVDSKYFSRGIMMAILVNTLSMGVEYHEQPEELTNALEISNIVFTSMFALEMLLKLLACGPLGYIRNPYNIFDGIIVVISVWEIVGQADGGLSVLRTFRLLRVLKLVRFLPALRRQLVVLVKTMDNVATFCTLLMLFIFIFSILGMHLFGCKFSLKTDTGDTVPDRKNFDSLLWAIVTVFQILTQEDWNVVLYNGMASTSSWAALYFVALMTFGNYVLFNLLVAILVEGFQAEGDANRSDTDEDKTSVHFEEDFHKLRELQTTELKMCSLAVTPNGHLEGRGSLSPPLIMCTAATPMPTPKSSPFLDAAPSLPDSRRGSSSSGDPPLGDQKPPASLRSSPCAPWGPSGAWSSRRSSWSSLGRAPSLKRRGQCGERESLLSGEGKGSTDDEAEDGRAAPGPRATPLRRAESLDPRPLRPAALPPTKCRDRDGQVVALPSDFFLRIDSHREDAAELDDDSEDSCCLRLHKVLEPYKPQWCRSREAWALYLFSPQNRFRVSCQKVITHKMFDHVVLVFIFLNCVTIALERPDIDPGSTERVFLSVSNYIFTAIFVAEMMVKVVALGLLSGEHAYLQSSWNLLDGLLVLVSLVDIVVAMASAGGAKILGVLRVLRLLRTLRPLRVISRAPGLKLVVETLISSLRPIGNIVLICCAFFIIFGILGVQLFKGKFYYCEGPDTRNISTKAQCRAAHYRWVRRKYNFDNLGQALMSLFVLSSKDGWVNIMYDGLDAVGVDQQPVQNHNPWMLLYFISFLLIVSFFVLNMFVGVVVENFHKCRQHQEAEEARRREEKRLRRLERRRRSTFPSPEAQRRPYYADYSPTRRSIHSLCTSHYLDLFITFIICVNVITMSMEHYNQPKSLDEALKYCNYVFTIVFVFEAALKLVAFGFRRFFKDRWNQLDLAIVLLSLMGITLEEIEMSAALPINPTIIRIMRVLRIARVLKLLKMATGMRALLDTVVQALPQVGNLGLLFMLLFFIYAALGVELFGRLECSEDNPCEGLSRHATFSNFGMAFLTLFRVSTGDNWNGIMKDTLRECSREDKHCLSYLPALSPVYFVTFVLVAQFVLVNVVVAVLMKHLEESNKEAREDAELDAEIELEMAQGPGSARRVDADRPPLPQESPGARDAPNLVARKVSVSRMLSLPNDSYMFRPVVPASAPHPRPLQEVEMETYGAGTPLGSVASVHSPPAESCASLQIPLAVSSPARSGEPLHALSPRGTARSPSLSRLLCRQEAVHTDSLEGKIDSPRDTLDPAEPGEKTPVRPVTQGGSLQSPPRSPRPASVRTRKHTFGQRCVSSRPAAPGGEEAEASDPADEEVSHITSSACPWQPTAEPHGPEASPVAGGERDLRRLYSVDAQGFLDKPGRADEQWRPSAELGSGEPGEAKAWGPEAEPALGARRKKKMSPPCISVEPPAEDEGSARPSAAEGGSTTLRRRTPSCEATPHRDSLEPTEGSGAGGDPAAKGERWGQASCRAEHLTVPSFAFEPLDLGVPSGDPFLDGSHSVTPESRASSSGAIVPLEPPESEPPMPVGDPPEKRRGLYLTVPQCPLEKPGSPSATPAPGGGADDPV
An asterisk follows results filed as active; . = no result shown.

SMILES	CYP2C19 inhib	CYP2C9 inh	CYP2C19 activ	CYP2C9 activ	Cav32 inh
CCn1c(CSc2nc(C)cs2)nc2cc(S(=O)(=O)N(C)C)ccc21	-2	43	1	0.6	1.2
CC1=C(c2ccc(C)cc2)S(=O)(=O)N(CC(=O)O)C1=O	-7	82*	1.1	0.2	0.011
CCOC(=O)N1CCC(NC(=O)CN2C(=O)CCSc3ccccc32)CC1	12	8	0.9	0.9	1.1
O=C(O)Cc1ccc2c(c1)N(S(=O)(=O)c1cccc(C(F)(F)F)c1)CC(C(=O)O)O2 (stereo not given)	1	3	1	1	0.85
C=CCOc1nc(-c2ccncc2)nc2ccccc12	79*	64*	0.2	0.4	-2.5
CCS(=O)(=O)NCCCCc1ccccc1	60*	19	0.4	0.8	0.3
C=CCc1cc(/C=N\NC(=O)CSc2nnc(CCCc3ccc(OC)c(C)c3)o2)cc(OC)c1O	86*	83*	0.1	0.2	0.32
Cc1ccc(Cl)cc1Nc1nc(-c2sc(NC(=O)C(C)(C)C)nc2C)cs1	6	30	0.9	0.7	0.11
CCCC1=C(C(=O)OCC)C(c2ccccc2OCC)NC(=O)N1C (stereo not given)	81*	81*	0.2	0.2	-1.5
CON(C)c1nc(NCC(C)C)nc(OCC#N)n1	-2	0	1	1	0.36
COc1ccccc1NC(=O)CSc1nnc(-c2ccccn2)n1Cc1ccco1	38	77*	0.6	0.2	-1.1
Cc1ccc(CNC(=O)C(=O)NCC2OCCN2S(=O)(=O)c2cccs2)cc1 (stereo not given)	.	.	.	.	-4.7*
CCOCCCn1c(=O)c(NC(=O)c2ccc(OCC)cc2)c2n(c1=S)CCCCC2	7	26	0.9	0.7	-0.82
Cc1ccccc1Cn1c(=N)n(CC(=O)c2ccco2)c2ccccc21	3	0	1	1	-4.2*
O=C(O)Cc1c[nH]c2cccc(O)c12	.	.	.	.	0.76
O=C(Nc1cccc(Cl)c1)N1CCN(C/C=C/c2ccccc2)CC1	42	62*	0.6	0.4	-6*
O=C(OC(C(=O)NCc1cccs1)c1ccccn1)c1cccs1 (stereo not given)	59*	23	0.4	0.8	0.031
Cc1ccc(C(=O)NCCn2cc(SCC(=O)Nc3cc(C)on3)c3ccccc32)cc1	91*	86*	0.1	0.1	-4*
O=C(CCC(=O)N(CC(=O)NC1CCCC1)C1CCCC1)Nc1ccccn1	24	13	0.8	0.9	0.89
O=C(CCCCCCN1C(=O)c2ccccc2C1=O)NC1CCCCC1	.	.	.	.	-2.4
CCN(CC(=O)NCc1ccccn1)S(=O)(=O)c1ccc(Cl)cc1	40	5	0.6	0.9	1.6
CC1=C(C(=O)Nc2ccccc2C)C(c2cccnc2)n2nc(CCCO)nc2N1 (stereo not given)	-15	53*	1.2	0.5	0.2
CCCNS(=O)(=O)c1ccc(NC(=O)Cc2cccs2)cc1	.	.	.	.	-0.93
O=C(CCN(CCO)Cc1ccccc1)Nc1ccc(Br)cc1	69*	63*	0.3	0.4	-0.62
Cc1ccc(NC(=O)CS(=O)CC(=O)Nc2ccc3c(c2)OCO3)cc1Cl (stereo not given)	11	51*	0.9	0.5	-3.3
SMILES	CYP2C19 inhib	CYP2C9 inh	CYP2C19 activ	CYP2C9 activ	Cav32 inh
CCn1c(=O)n(CC(=O)Nc2cccc(OC)c2)c(=O)c2ccccc21	29	39	0.7	0.6	.
COc1ccc2c(c1)CCc1c(C(=O)NC3CCCCC3)noc1-2	-1	-3	1	1	1.4
COc1ccc(C2CC(c3ccc(Cl)cc3Cl)n3nc(N)nc3N2)cc1 (stereo not given)	.	.	.	.	-1.3
Cc1ccc(N=Cc2ccc(O)cc2O)cc1F	6	-18	0.9	1.2	-0.65
CCOC(=O)c1cnn(-c2nc(SC)nc3sc4c(c23)CCCC4)c1N	-11	63*	1.1	0.4	-1.3
COc1ccc([C@H]2C=C(C(=O)O)O[C@@H](OCCCCO)C2)cc1	.	.	.	.	0.46
Cc1ccc(-c2nsc3c(N4CCC(C(N)=O)CC4)ncnc23)cc1	4	16	1	0.8	.
O=C(NCCCn1ccnc1)Nc1cccc(Cl)c1	96*	100*	0	0	0.24
COc1ccc(S(=O)(=O)N(C)c2ccc(C(=O)N3CCC(C(N)=O)CC3)cc2)cc1	-8	50*	1.1	0.5	0.97
COc1cc(CCCN2C(=O)C(=O)NC[C@@H]2C(C)O)cc(OC)c1OC (stereo not given in full)	.	.	.	.	0.81
CCC1=Nc2cc(C(=O)NCCCOC)ccc2Sc2ccccc21	54*	40	0.5	0.6	-0.33
O=C1C(=O)N(Cc2cccnc2)C(c2ccccn2)/C1=C(/O)c1ccccc1 (stereo not given)	5	76*	1	0.2	-1
Cc1noc(C)c1C(=O)OCC(=O)Nc1ccccc1Oc1ccccc1	35	50	0.7	0.5	-2.5
CN1C(=O)C(O)(CC(=O)c2ccc(F)cc2)c2cc(Br)ccc21 (stereo not given)	79*	33	0.2	0.7	-0.66
O=C(c1ccc(N2C(=O)C3CC=C(Cl)CC3C2=O)cc1)N1CCCCC1 (stereo not given)	-24	-11	1.2	1.1	0.66
O=C(Nc1nnc(SCC(=O)N2CCCCC2)s1)c1cccs1	-8	1	1.1	1	0.67
O=C(Cn1cnc2ccccc2c1=O)NCCC(=O)Nc1ccc2c(c1)OCCO2	14	51*	0.9	0.5	-0.17
Cc1nc2ccccc2n1CCC(=O)Nc1cccc(F)c1	21	18	0.8	0.8	.
CCCn1c2ccccc2c2nnc(SC(CC)C(=O)Nc3sc4c(c3C#N)CCCC4)nc21 (stereo not given)	70*	89*	0.3	0.1	0.016
COc1ccc(-n2c(SCC(N)=O)nc3nc4c(cc3c2=O)COC(C)(C)C4)cc1	-5	8	1	0.9	.
COc1ccc(C)cc1NC(=O)CSc1nnc(-c2ccco2)n1N	-6	-17	1.1	1.2	.
CCOC(=O)c1c(CSC(=N)N)n(-c2ccc(C)cc2)c2cc(Br)c(OC(C)=O)cc12	36	65*	0.6	0.3	-5.6*
COc1ccc(Cn2c(SC)nc3ccccc32)cc1[N+](=O)[O-]	22	28	0.8	0.7	0.15
CC1CCN(C(=O)Cn2cc(C(=O)C3CC3)c3ccccc32)CC1	.	.	.	.	0.22
COC(=O)CSc1nc(N2CCOCC2)c2c(c1C#N)CC(C)(C)N(C)C2	5	56*	1	0.4	-2
Cc1ccc(C(=O)N/C(=C/c2ccc(-c3cc(C(F)(F)F)ccc3Cl)o2)C(=O)NCc2cccnc2)cc1	39	58*	0.6	0.4	-3.5
COc1ccc(N/C(N)=N/c2nc(CSc3ccc(C)cc3)cc(=O)[nH]2)cc1	37	29	0.6	0.7	0.02

Screens from PubChem BioAssay.
